From PubChem
In the library only some 3.2% were active in any assay of this set; here they are far more common.
ANO1 block: mouse TMEM16A channel inhibition, primary screen. Q8BHY3. HEK293 TMEM16A/YFP iodide influx fluorescence, ionomycin. normalized B-score (activity score, 25-100; higher = stronger inhibition) at 10 µM. hit rate 1.2% among 310,000. AID 588511;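 active = ratio plate-corrected score three or more library SD toward inhibition, starting fluorescence score within five deviations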;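 also: score derived from kinetic fluorescence span divided by baseline fluorescence per well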
CHT allo act: allosteric activators of human choline transporter CHT. CHT-expressing cells, membrane potential dye, choline EC20; hits give high values; LV-AA mutant CHT in HEK293 cells. B-score at 10 µM. hit rate 0.49% among 310,000;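 active = initial fluorescence not abnormally high and integrated response B-score, plate-corrected, over 3 SD above library mean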
Target sequence (Q9GZV3 whole entry, looked up): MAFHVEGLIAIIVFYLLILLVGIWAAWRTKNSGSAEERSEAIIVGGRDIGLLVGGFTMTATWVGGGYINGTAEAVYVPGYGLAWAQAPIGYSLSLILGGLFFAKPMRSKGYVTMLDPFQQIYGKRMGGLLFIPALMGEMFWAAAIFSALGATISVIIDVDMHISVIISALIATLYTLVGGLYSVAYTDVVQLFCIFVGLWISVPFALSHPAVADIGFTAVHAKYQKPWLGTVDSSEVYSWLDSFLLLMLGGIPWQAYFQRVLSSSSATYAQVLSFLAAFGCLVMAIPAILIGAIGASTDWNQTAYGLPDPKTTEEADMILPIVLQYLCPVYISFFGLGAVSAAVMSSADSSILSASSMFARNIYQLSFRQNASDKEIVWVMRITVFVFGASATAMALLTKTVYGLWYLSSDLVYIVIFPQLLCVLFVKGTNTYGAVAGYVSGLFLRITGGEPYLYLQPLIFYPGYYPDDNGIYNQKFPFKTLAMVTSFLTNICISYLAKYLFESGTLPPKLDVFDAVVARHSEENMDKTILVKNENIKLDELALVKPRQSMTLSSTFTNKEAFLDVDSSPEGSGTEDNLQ
Rce1 inh: yeast Ras-converting enzyme inhibition; yeast membranes, quenched prenylated peptide cleavage fluorescence; calls only; hit rate 0.27% among 290,000;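 active = fall in fluorescence gain of 50% or more versus controls, with final raw signal at or below 3038400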
ANO1 activ: activates or potentiates the mouse TMEM16A chloride channel | Q8BHY3 | AID 623877 | B-score at 10 µM | hit rate 0.3% among 340,000 | HEK293 TMEM16A/YFP-H148Q/I152L, iodide quench fluorescence; hits give low values;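 active = fluorescence-ratio B-score plate-corrected deviation score at least 3 library SD below zero, with starting fluorescence score within 5 deviations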;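 also: channel opened by trigger with iodide after compound preincubation; score built on the fluorescence ratio of max minus min over baseline; more negative score means more quench and so TMEM16A activation or potentiation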
CHT inh: inhibits the human high affinity choline transporter; CHT-expressing cells, membrane potential dye, choline response; hits give low values; B-score at 10 µM; hit rate 0.86% among 310,000; AID 488975;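 active = B-score over 3 SD under the library average, and starting fluorescence ratio not unusually high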;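 also: choline stimulus applied at its EC90 after an EC20 pre-addition; B-score computed on integrated fluorescence ratio after choline addition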
Kir21 inh: Kir2.1 (mouse) channel inhibition; P35561; HEK293-Kir2.1, FluxOR thallium flux fluorescence; hits give low values; B-score at 10 µM; AID 1672; hit rate 0.85% among 310,000;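 active = fluorescence ratio B-score at or below minus 3 SD of library scores, with starting-brightness B-score within 2 SD, cut at about -4.2 in these data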;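 also: channel flux triggered by added potassium and thallium sulfate stimulus; B-score of peak minus minimum fluorescence over baseline after thallium stimulus; more negative B-score means stronger Kir2.1 block with less thallium influx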
A number is an active result; . = inactive; / = no result given; + = active, no number.

SMILES	ANO1 block	CHT allo act	Rce1 inh	ANO1 activ	CHT inh	Kir21 inh
CN(Cc1ccccc1)C(=O)CSc1nc2c(c(C(F)(F)F)n1)CCc1ccccc1-2	25	.	.	.	.	.
CNC(=S)NCCc1ccc(OC)c(OC)c1	.	.	.	.	.	.
COC(=O)C1=C(C)NC(C)=C(C(=O)OCC(C)C)C1c1ccccc1[N+](=O)[O-] (stereo not drawn)	.	.	.	.	.	-5.2
COc1ccc(CC(=O)OCC(=O)Nc2ccc(Br)cc2)cc1	.	.	+	.	.	.
COc1ccc(CCNC(=O)COC(=O)Cc2cccc3ccccc23)cc1	.	.	.	.	.	-11.6
CCCCCCCN1CCN=C1Nc1ccccc1	.	.	/	.	.	/
CC(C)(C)C(=O)OCc1nc(-c2ccc(C(F)(F)F)cc2)cs1	.	.	.	.	.	.
Cc1ccn2c(NC3CCCC3)c(-c3ccccn3)nc2c1	.	.	.	.	.	.
COCCCNc1ccnc2c(Cl)cccc12	.	.	.	.	.	.
O=C(NCC(c1cccs1)N1CCOCC1)c1ccccc1NS(=O)(=O)c1ccc(Cl)c([N+](=O)[O-])c1 (stereo not drawn)	25	.	.	.	.	.
FC(F)(F)c1cc(C(F)(F)F)c2ccc(N3CCOCC3)nc2n1	.	.	.	.	.	.
CCN1CCN(CC(O)COc2ccc(Cl)cc2)CC1 (stereo not drawn)	.	.	.	.	.	.
CC1=C(C(=O)N2CCOCC2)C(c2ccccc2F)C2=C(CC(C)(C)CC2=O)N1 (stereo not drawn)	.	.	+	.	.	.
COc1ccc(/C=N/Nc2cc(C)nc3ccccc23)cc1	.	.	.	.	.	-6.6
CCCC[n+]1c(-c2ccc(Cl)cc2Cl)csc1Nc1ccccc1	.	.	.	.	.	.
COc1ccc(/C=N/N2CCN(c3ccc(Cl)cc3)CC2)cc1O	.	.	.	.	.	.
Clc1cc(Br)ccc1OCCCNCc1ccccc1	.	.	.	.	.	-10
COC(=O)c1ccc(CNC(=O)c2ccc(NS(=O)(=O)c3ccc4[nH]c(=O)[nH]c4c3)cc2)cc1	.	.	.	.	.	.
CCOCCCNCc1ccc(OCc2ccccc2Cl)cc1	.	.	.	.	.	-4.3
COc1cc(-c2nc3ccccn3c2/N=C/c2ccccc2)ccc1O	.	.	+	.	.	.
CCN(CC)CCNC(=O)c1[nH]c2ccc(OCc3ccccc3)cc2c1C	.	.	+	.	.	.
COc1cccc(CC2(CO)CCCN(Cc3c(C)cc(C)cc3-n3cccn3)C2)c1 (stereo not drawn)	.	.	.	.	.	-5.4
Cc1sc2c(c1C)C(=O)/C(=C\Nc1ccncc1)S(=O)(=O)N2C	.	.	.	.	.	.
CC(Sc1nc(-c2ccccc2)cc(C(F)(F)F)n1)C(=O)N1CCCCC1 (stereo not drawn)	.	.	/	.	.	.
COc1ccccc1CNCC(=O)Nc1ccccc1-n1cccc1	.	.	.	.	.	-4.54
SMILES	ANO1 block	CHT allo act	Rce1 inh	ANO1 activ	CHT inh	Kir21 inh
C=CCn1c(SCC(=O)NC2CCCC2)nc2c([nH]c3ccccc32)c1=O	.	.	.	.	.	.
COC(=O)CN1C(C)=Nc2ccc(C)cc2C1c1ccccc1 (stereo not drawn)	.	.	.	.	.	.
O=S(=O)(c1ccc(Cl)cc1)c1snnc1-c1ccccc1	.	.	.	.	.	-9.97
COC(=O)Cc1ccc(NC(=O)c2ccc(C(C)(C)C)cc2)cc1	100	.	.	.	.	.
O=C(NCCc1ccccc1)c1nccc2ccccc12	.	.	.	.	.	.
CCCCNCCOCCOc1ccc(C)cc1[N+](=O)[O-]	.	.	.	.	.	.
CCC1(C(=O)NC(=Nc2ccccc2)Nc2ccccc2)CCOC1=O (stereo not drawn)	/	/	/	.	/	/
O=S(Cc1ccc(Cl)cc1)c1ccccc1 (stereo not drawn)	/	/	/	.	/	/
CC1=C(C(=O)OC(C)C)C(c2ccccc2)NC(=O)N1C (stereo not drawn)	.	.	.	.	.	.
COc1cc(Cl)c(C)cc1NC(=O)CSc1cc(Cl)ccc1Cl	100	.	.	.	.	.
CSCCOC(=O)C1=C(C)NC(=O)CC1c1ccccc1Cl (stereo not drawn)	.	.	.	.	.	-5.5
O=C1CSC(c2cn(-c3ccccc3)nc2-c2cc3ccccc3oc2=O)N1Cc1ccco1 (stereo not drawn)	.	.	+	.	.	.
COc1ccc(NC(=O)/C(Cl)=C(/Cl)S(=O)(=O)Cc2ccccc2)cn1	/	/	.	.	/	-5
NC1=NC2=C(CCCC2)C2(CCCCC2)S1	.	.	/	.	.	-6.7
Cn1c(CCNS(=O)(=O)c2ccccc2)nnc1SCc1cccnc1	.	.	+	.	.	.
CCOC(=O)C1OC1(c1ccccc1)c1ccccc1 (stereo not drawn)	/	/	/	.	/	/
CCCCOc1ccc(S(=O)(=O)n2c(C)nc3ccccc32)cc1	25	.	.	.	.	.
CCOC(=O)CC(NC(=O)c1cccc2c1C(=O)N(Cc1cccnc1)C2)c1ccc(OC(C)C)cc1 (stereo not drawn)	.	.	.	.	.	.
COc1cc(-n2nc(C)c3c2OC(N)=C(C#N)C3c2ccccc2)c(Cl)c(Br)c1O (stereo not drawn)	.	.	.	.	-10	.
Cc1cc(C(=O)CSc2nnc(CCC(N)=O)n2C)c(C)n1C1CC1	/	/	/	.	/	/
COc1cc(CNC(C)c2ccccc2)c(Br)cc1OCC(N)=O (stereo not drawn)	.	.	.	.	.	.
CCOc1ccc(N2C(=O)CC(NCCNc3ccc([N+](=O)[O-])cn3)C2=O)cc1 (stereo not drawn)	25	.	.	.	.	.
COc1ccc(C2C(C(=O)N3CCOCC3)=C(C)NC3=C2C(=O)CC(C)(C)C3)c(OC)c1 (stereo not drawn)	.	.	.	.	.	.
O=C(CSc1n[nH]c(=O)n1C1CC1)NCc1ccccc1Cl	.	.	.	.	.	.
Cc1nn(CC(=O)N2CCN(c3ccccc3)CC2)c(=O)c2cccn12	.	.	.	.	.	.
SMILES	ANO1 block	CHT allo act	Rce1 inh	ANO1 activ	CHT inh	Kir21 inh
Nc1nc(Sc2ccc([N+](=O)[O-])c3nonc23)c2[nH]cnc2n1	/	/	/	-6	/	/
CC(CSc1nnnn1-c1ccccc1)Cn1c(N2CCN(C)CC2)nc2c1c(=O)[nH]c(=O)n2C (stereo not drawn)	.	.	.	.	.	.
CCCCn1c(=N)n(CC(O)COc2cccc(C)c2)c2ccccc21 (stereo not drawn)	.	.	.	.	.	-5.2
Nc1nnn(CC(=O)N/N=C/C=C/c2ccccc2)n1	.	.	.	.	.	.
S=C1NCN(C2CCCCC2)CN1c1ccccc1	.	.	.	.	.	.
O=S(=O)(c1ccccc1)N1CCN(c2ncnc3sc(-c4ccccc4)cc23)CC1	/	/	.	.	/	.
